RGS8-Gao reg: regulators of human RGS8-Galphao interaction; multiplexed bead flow cytometry, RGS8-Galphao binding; actives lie on both sides; response (percent of control binding), % at 10 µM; 220,000 compounds, 0.34% hits; AID 1423; in the data active = response below about 60% or above about 140%; inactive = in between;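 also: Galphao activated as the GDP aluminium fluoride complex binding bead-coupled RGS8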
Target sequence (P09471 whole entry, looked up): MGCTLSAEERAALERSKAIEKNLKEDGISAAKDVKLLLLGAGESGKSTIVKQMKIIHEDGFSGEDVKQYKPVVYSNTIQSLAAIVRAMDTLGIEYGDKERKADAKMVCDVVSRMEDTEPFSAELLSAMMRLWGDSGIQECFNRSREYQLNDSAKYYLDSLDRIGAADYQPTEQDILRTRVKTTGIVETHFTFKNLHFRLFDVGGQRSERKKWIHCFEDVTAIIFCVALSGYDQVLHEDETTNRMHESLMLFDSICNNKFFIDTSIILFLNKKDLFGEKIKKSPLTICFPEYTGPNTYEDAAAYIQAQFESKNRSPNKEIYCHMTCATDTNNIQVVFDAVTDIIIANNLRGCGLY
Avidin bead fluor: compound fluoresces at 488/530 nm on avidin beads | compound fluorescence 488/530 nm, flow cytometry; hits give high values | fluorescence (KMESF) at 10 µM | 220,000 compounds, 0.38% hits | AID 1775; in the data active = fluorescence above about 47
GSH bead fluor: compound fluoresces at 488/530 nm on GSH beads; GSH beads flow cytometry, compound fluorescence 488/530 nm; hits give high values; fluorescence (KMESF) at 10 µM; 190,000 compounds, 0.25% hits; AID 1776; in the data active = fluorescence above about 89;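 also: glutathione beads carrying GST-tagged Bcl family fusion proteins plus one bare bead set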
RGS16-Gao HTS: modulates binding between human RGS16 and Galphao. bead-based flow cytometry RGS16-Galphao binding, fluorescence; actives lie on both sides. binding response (% of control), % at 10 µM. 220,000 compounds, 0.38% hits;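 also: Galphao activated by GDP with aluminum fluoride before binding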
Target sequence (O15492 whole entry, looked up): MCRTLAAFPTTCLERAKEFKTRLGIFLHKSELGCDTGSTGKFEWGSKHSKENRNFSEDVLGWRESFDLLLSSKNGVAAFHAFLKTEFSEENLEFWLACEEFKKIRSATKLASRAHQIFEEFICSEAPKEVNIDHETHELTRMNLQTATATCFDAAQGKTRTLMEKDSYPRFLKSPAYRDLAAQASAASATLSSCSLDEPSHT
Target sequence (P09471 whole entry, looked up): as the sequence (P09471 whole entry, looked up) above
RGS7-Gao reg: regulators of human RGS7-Galphao interaction | P09471 | Multiplexed bead flow cytometry, RGS7-Galphao binding; actives lie on both sides | binding response (% of control), % at 10 µM | 220,000 compounds, 0.35% hits; in the data active = binding response below about 49% or above about 150%; inconclusive = no clear call, values can overlap the other calls; inactive = in between;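 also: fluorescent Galphao held in activated GDP-AlF4 state binding bead-coupled RGS7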
RGS4-Gao reg: human RGS4-Galphao interaction regulation; P09471; Multiplexed bead flow cytometry, RGS4-Galphao binding; actives lie on both sides; binding response (% of control), % at 10 µM; 220,000 compounds, 0.33% hits; in the data active = binding response below about 49% or above about 150%; inactive = in between;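 also: fluorescent Galphao activated with aluminum fluoride binding bead-coupled RGS4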
RGS4-Gao HTS: modulates binding between human RGS4 and Galphao. shares compounds with RGS16-Gao HTS. multiplexed bead flow cytometry, RGS–Galpha-o binding. RGS4–Galpha-o binding response, % at 10 µM. 1,600 compounds, 99% hits;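 also: fluorescently labeled Galpha-o bound to GDP with aluminium fluoride binding biotinylated RGS beads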
Avidin counter: counter-screen: compounds disrupting biotin binding to avidin beads | 1,700 tested, under 10 active | shares compounds with RGS16-Gao HTS | streptavidin beads, fluorescein-biotin binding, flow cytometry | inhibition, % at 10 µM;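 active = inhibition above 50%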;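 also: median green fluorescence of gated singlet beads compared with DMSO control wells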
RGS8-Gao single: RGS8-Galphao interaction regulation, single point confirmation; shares compounds with RGS16-Gao HTS; bead-based flow cytometry RGS8-Galphao binding, fluorescence; actives lie on both sides; binding response (% of control), % at 10 µM; 1,700 compounds, 3% hits; AID 1836; in the data active = binding response below about 72% or above about 130%; inactive = in between;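 also: Galphao activated as GDP AlF4 complex before binding bead RGS8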
RGS7-Gao confirm: RGS7-Galphao interaction regulation, single point confirmation | shares compounds with RGS16-Gao HTS | bead-based flow cytometry RGS7-Galphao binding; actives lie on both sides | response (percent of control binding), % at 10 µM | 1,700 compounds, 7.8% hits | AID 1837; in the data active = response below about 75% or above about 130%; inactive = in between;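 also: fluorescent Galphao activated with GDP and aluminum fluoride binding bead-coupled RGS7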
RGS16-Gao conf: RGS16-Galphao interaction regulation, single point confirmation; shares compounds with RGS16-Gao HTS; bead-based flow cytometry, RGS16-Galphao binding; actives lie on both sides; response (% of control binding), % at 10 µM; 1,700 compounds, 4% hits; AID 1838; in the data active = response below about 74% or above about 130%; inactive = in between;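 also: Galphao activated as the GDP aluminium fluoride complex binding bead-coupled RGS16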
RGS4-Gao confirm: confirmation of regulators of human RGS4-Galphao interaction | binding response (% of control), % at 10 µM | 1,700 compounds, 4% hits | AID 1840 | shares compounds with RGS16-Gao HTS | RGS4-Galphao binding, multiplexed bead flow cytometry; actives lie on both sides; in the data active = binding response below about 74% or above about 130%; inactive = in between
RGS19-Gao conf: confirmation of regulators of human RGS19-Galphao interaction; 1,700 compounds, 5% hits; response (percent of control binding), % at 10 µM; shares compounds with RGS16-Gao HTS; bead-based flow cytometry RGS19-Galphao binding; actives lie on both sides; in the data active = response below about 50% or above about 160%; inactive = in between
A number is an active result; - = inactive; ? = inconclusive; . = no result given; [ ] = remark or other dose. Sampled rows, rich in hits. Any-hit rate of the full collection: about 1.2%. Unless noted, no rule for the calls is given here.

SMILES	RGS8-Gao reg	Avidin bead fluor	GSH bead fluor	RGS16-Gao HTS	RGS7-Gao reg	RGS4-Gao reg	Avidin counter	RGS8-Gao single	RGS7-Gao confirm	RGS16-Gao conf	RGS4-Gao confirm	RGS19-Gao conf	others
CCC(C)(C)n1nnnc1CN1CCSCC1	-	-	-	-	-	158.4[activator]	-	-	-	-	-	-
O=S(=O)(NCc1cccnc1)c1cc(Cl)ccc1Cl	-	-	-	-	-	-	.	.	.	.	.	.
S=C(Nc1ccc2nc(-c3ccccn3)c(-c3ccccn3)nc2c1)N1CCCCC1	-	-	-	-	-	-	.	.	.	.	.	.
CCOc1ccc(N2C(=O)/C(=C/c3cccs3)N(C)C2=S)cc1	-	-	-	-	-	-	.	.	.	.	.	.
OC[C@@H]1CCCN1Cc1cn(-c2ccccc2)nc1-c1ccc2c(c1)OCO2	-	-	-	-	-	-	.	.	.	.	.	.
Cc1ccc(NC(=O)Nc2ccccc2CC[N+](=O)[O-])cc1	149[activator]	-	-	-	-	-	-	-	-	-	-	-	RGS4-Gao HTS=117
O=C(O)c1cc(C(F)(F)F)nc2c(C(F)(F)F)cccc12	-	-	-	-	174[activator]	-	.	.	.	.	.	.	RGS4-Gao HTS=143
CCc1noc(C)c1C(=O)Nc1nc(-c2ccc(Cl)cc2Cl)cs1	-	-	-	-	-	-	.	.	.	.	.	.
COc1ccc(C(=O)CCC(=O)Nc2cccc(Cl)c2)cc1	-	-	-	-	-	-	.	.	.	.	.	.
COC(=O)COc1ccc2occ(C(C)=O)c2c1	-	-	-	-	-	-	.	.	.	.	.	.
COc1ccc(C(=O)NC(NC(=O)c2ccc(OC)cc2)c2ccccc2F)cc1	-	-	-	-	-	-	.	.	.	.	.	.
CNC(=O)c1ccsc1NC(=O)c1coc2ccccc2c1=O	12	-	-	1.6	-6.6	9.9	-	-	-	-	-	-
O=C(CSc1ccccc1)Nc1cc(S(=O)(=O)N2CCOCC2)ccc1N1CCOCC1	15	-	-	13	?	22	-	-	-	-	-	-
COc1ccc(N(CC(=O)Nc2ccc(OC)c(Cl)c2)S(=O)(=O)c2c(C)noc2C)cc1	141[activator]	-	-	227[activator]	-	-	-	-	-	-	-	-	RGS4-Gao HTS=116
CN(C(=S)Nc1ccc(Oc2ccccc2)cc1)C1CCCCC1	-	-	-	14	-	-	-	-	-	-	-	-	RGS4-Gao HTS=87
COC(=O)C1=C(Nc2ccccc2NC(=O)CCCC(=O)O)CSC1	-	-	.	-	?	-	.	.	.	.	.	.
COc1cnc(-c2ccccn2)nc1Sc1c(Cl)cccc1Cl	-	-	-	-	-	-	.	.	.	.	.	.
Cc1nn(-c2ccccc2)c(N)c1Sc1cccc([N+](=O)[O-])c1	-	-	-	202[activator]	-	-	-	-	-	-	-	-	RGS4-Gao HTS=111
COc1nc(N)c(S(=O)(=O)c2ccccc2)cc1C#N	145[activator]	-	-	-	-	-	-	-	-	-	-	-	RGS4-Gao HTS=124
CCOC(=O)C1=C(C)OC(N)=C(C(=O)OCC)C1c1cccnc1 (stereo not given)	-	-	-	-	-	-	.	.	.	.	.	.
C=CCn1c(CNC(=O)c2ccccc2F)nnc1SCc1nc2ccccc2c(=O)[nH]1	.	.	-	.	.	.	-	-	-	-	-	-
CC1CCCC(C)N1C(=O)c1cccc2c1-c1ccccc1/C2=N/O (stereo not given)	-	143	-	-	166[activator]	-	-	-	-	-	-	-	RGS4-Gao HTS=110
CCn1c(=O)n(CC(=O)NC2CCCC(C)C2C)c(=O)c2ccccc21 (stereo not given)	-	99	-	-	198[activator]	-	.	.	.	.	.	.	RGS4-Gao HTS=119
CC1(C)CC(=O)C=C(NNC(=O)c2ccccc2)C1	13.7	-	-	8.0	9.9	4.6	-	-	-	-	-	-
COc1ccccc1C(=O)NC(CCSC)C(=O)NC1CCCCCC1 (stereo not given)	-	-	-	-	?	-	.	.	.	.	.	.
SMILES	RGS8-Gao reg	Avidin bead fluor	GSH bead fluor	RGS16-Gao HTS	RGS7-Gao reg	RGS4-Gao reg	Avidin counter	RGS8-Gao single	RGS7-Gao confirm	RGS16-Gao conf	RGS4-Gao confirm	RGS19-Gao conf	others
Cc1nn(-c2ccccc2)c2sc(C(=O)N3CCCCC3)cc12	.	.	-	.	.	.	-	-	-	-	-	-
CC(C)COC(=O)Nc1nnc(SCc2ccccc2F)s1	-	-	-	-	-	-	.	.	.	.	.	.
NC(N)=NC(N)=Nc1ccc(SC(F)(F)F)cc1	-	-	-	15.8	-	-	-	-	-	-	-	-	RGS4-Gao HTS=100.9
Cc1c(Br)c([N+](=O)[O-])nn1CC(=O)N1CCc2ccccc2C1	-	-	-	24.3	-	-	-	-	-	-	-	-	RGS4-Gao HTS=97.4
Cc1cc(NC(=O)CCCOc2ccc(Cl)cc2Cl)no1	167[activator]	-	-	-	-	-	.	.	.	.	.	.	RGS4-Gao HTS=142
O=S(=O)(NC1=NCCCCC1)c1ccc2sc(NS(=O)(=O)c3ccc4ccccc4c3)nc2c1	-	-	.	-	?	-	.	.	.	.	.	.
CCCCOc1ccc(-c2nc(=S)[nH][nH]2)cc1	.	-	-	-	-	-	-	-	-	-	-	-
CCOC(=O)C(c1ccccc1)C(Nc1ccccc1)c1ccccn1 (stereo not given)	-	-	.	-	?	-	.	.	.	.	.	.
CCOc1ccccc1NS(=O)(=O)N(C)C	-	-	-	-	-	11	-	-	-	-	-	-
CCCCn1c(SCC(N)=O)nnc1-c1ccco1	-	-	-	-	-	-	.	.	.	.	.	.
c1ccc(CSc2ccc3nnc(-c4cccnc4)n3n2)cc1	-	-	-	-	-	-	.	.	.	.	.	.
Cc1cc(C)cc(C(=O)NCC(=O)OCc2c(C)noc2C)c1	15.3	-	-	1.9	-0.1	15.7	-	-	-	-	-	-
CC1CCN(C(=O)Nc2cccc(NC(=O)N3CCC(C)CC3)c2)CC1	-	-	-	-	-	-	.	.	.	.	.	.
Cn1c(=O)n(C)c2cc(S(=O)(=O)NCc3ccco3)ccc21	-	176	-	-	204[activator]	-	-	-	-	-	-	-	RGS4-Gao HTS=117
